# In PubChem BioAssay (NCATS):
# Results filed as inconclusive are left out. Calls of active or inactive are those of the source. The call rests on the fitted dose curve; in most records, active means well fitted inhibition curve with a large enough effect; inconclusive means small, poorly fitted or top-dose-only effect; inactive means flat fitted curve, though single readings scatter. Where a SMILES comes first, the peptide text is derived from it. [ ]: non-standard residue; d: D form. pGlu = O=C1CC[C@@H](C(=O)O)N1; Thz = O=C(O)[C@@H]1CSCN1
# Tested on: astro (control astrocytes)
# Assay: Drug repurposing screens with cells derived from glioblastoma tumor samples (AID 1345199); further: nearly all actives have a fitted effect of over 40% in size
# Conditions: viability, ATP luminescence, 48 h; series mostly up to 45.9 µM; activity, negative = cell killing: at the top concentration
# Protocol: CD133+ cells were isolated from GBM patient biopsies and cultured as neurospheres. Neurospheres from four patients were used to screen the NCATS pharmaceutical collection (NPC) library of approved drugs and bioactive compounds. […] The neurospheres were incubated with drugs for 48 hours in 1536-well format, then assayed with an ATP content cell viability assay. […] These hits were cherry picked to confirm activity in the four original GBM lines screened plus three other slower growing GMB lines (unable to yield enough cells for a full primary screen). Variable activities of the confirmed primary hits in the different GBM patient lines were observed. The patient line 206 responded to the greatest number of compounds and line 923 responded to the least amount of active compounds.
# On the % scale 0 is the no-effect control and ±100 the full control effect; potency means the concentration at half of the fitted maximal effect.
Structure (SMILES),Potency,"activity, negative = cell killing"
COc1ccc(/C=C/C(=O)Nc2ccccc2C(=O)O)cc1OC,17.8 µM (active),
CCOc1ccc2nc(S(N)(=O)=O)sc2c1,,-14.7% (inactive)
O=C(O)Cc1ccc(-c2ccccc2)cc1,,-15% [at 21.2 µM] (inactive)
CCCCCC[C@@H](O)C/C=C\CCCCCCCC(=O)O,inactive,
O=C(O)[C@H](O)[C@@H](O)[C@H](O)[C@H](O)CO,inactive,
C=CCN1C(=O)C(CC(C)C)NC1=S (stereo not given),inactive,
N=c1ccn2c(n1)O[C@H]1[C@H](O)[C@@H](CO)O[C@H]12,,-27.9% (inactive)
CCC1C(=O)OCC1Cc1cncn1C (stereo not given),,-13.2% (inactive)
CC(=O)O[C@H]1C[C@@]2(C)[C@@H](C[C@@H](O)[C@H]3[C@@]4(C)CC[C@@H](O)[C@@H](C)[C@@H]4CC[C@@]32C)/C1=C(\CCC=C(C)C)C(=O)O,,-5.95% (inactive)
CN1CCN(c2cc3c(nn2)Oc2ccccc2N3C)CC1,,-12.6% (inactive)
Nc1ccc(C(=O)O)c(O)c1,,-14.3% (inactive)
O=C1CC[C@@H](C(=O)N2CSC[C@H]2C(=O)O)N1 ([pGlu]-[Thz]-OH),,-9.59% (inactive)
CO[C@@]1(NC(=O)Cc2cccs2)C(=O)N2C(C(=O)O)=C(COC(N)=O)CS[C@@H]21,inactive,
O=c1[nH]c2ccccc2n1CCCN1CCN(C(c2ccccc2)c2ccccc2)CC1,,-26.5% (inactive)
O=C(CCN1CCN(CCO)CC1)N1c2ccccc2Sc2ccc(C(F)(F)F)cc21,,-7.61% (inactive)
Nc1cc(-c2ccncc2)c[nH]c1=O,,15.3% (inactive)
C[S+](CC[C@H](N)C(=O)O)C[C@H]1O[C@@H](n2cnc3c(N)ncnc32)[C@H](O)[C@@H]1O (stereo not given in full),inactive,
CCCCCCOc1ccccc1C(N)=O,14.1 µM (active),
O=C(O)/C=C/C(O)c1ccc(Cl)cc1 (stereo not given),,-3.33% (inactive)
CCCCC[C@H](O)/C=C/[C@@H]1[C@@H](C/C=C\CCCC(=O)O)[C@@H](O)C[C@H]1O,inactive,

Structure (SMILES),Potency,"activity, negative = cell killing"
CC1(C)S[C@@H]2[C@H](NC(=O)[C@H](N)c3ccccc3)C(=O)N2[C@H]1C(=O)O,,-8.82% (inactive)
CC(=O)SCC(CC(=O)c1ccc(C)cc1)C(=O)O (stereo not given),,-12.7% (inactive)
CC1(C)[C@@H](O[C@H]2O[C@H](C(=O)O)[C@@H](O)[C@H](O)[C@H]2O[C@@H]2O[C@H](C(=O)O)[C@@H](O)[C@H](O)[C@H]2O)CC[C@]2(C)[C@H]3C(=O)C=C4[C@@H]5C[C@@](C)(C(=O)O)CC[C@]5(C)CC[C@@]4(C)[C@]3(C)CC[C@@H]12,,-4.45% (inactive)
Cc1ccc2c(n1)Oc1ccc(C(C)C(=O)OCC(=O)N(C)C)cc1C2 (stereo not given),,-24.9% (inactive)
COc1cc(/C=C/C(=O)N2CCN(CC(=O)N3CCCC3)CC2)cc(OC)c1OC,,-8.44% (inactive)
O=C(/C=C/c1ccccc1)NCCO,,-22.7% (inactive)
CC1(C)C[C@@H]1C(=O)N/C(=C\CCCCSC[C@H](N)C(=O)O)C(=O)O,inactive,
Nc1ccc([N+](=O)[O-])cc1O,,-23.2% [at 91.6 µM] (inactive)
C=CCCCCCCCCC(=O)O,,-13.1% (inactive)
O=C(O)c1cc(O)c(O)c(O)c1,,-6.29% (inactive)
c1ccc2sc(SN3CCOCC3)nc2c1,,-13.2% (inactive)
CC(=O)c1ccc(OCC(=O)N2CCCCC2)cc1,,-10.9% (inactive)
CC(N)C(=O)OC(C)(C)Cc1ccc(Cl)cc1 (stereo not given),,-27.4% (inactive)
CC[C@H]1OC(=O)[C@H](C)C(=O)[C@H](C)[C@@H](O[C@@H]2O[C@H](C)C[C@H](N(C)C)[C@H]2O)[C@](C)(OC)C[C@@H](C)C(=O)[C@H](C)[C@H]2N(CCCCn3cnc(-c4cccnc4)c3)C(=O)O[C@]12C,,-7.24% (inactive)
CC(C)Cc1ccc([C@H](C)C(=O)O)cc1,,-15% (inactive)
CC1(C)[C@@H](O)CC[C@]2(C)[C@H]3C(=O)C=C4[C@@H]5C[C@@](C)(C(=O)O)CC[C@]5(C)CC[C@@]4(C)[C@]3(C)CC[C@@H]12,inactive,
CCCOC(=O)c1ccc(O)cc1,inactive,
N=C1N=C(N)c2cc3ccccc3cc21,39.8 µM (active),
Cc1nc2ccccc2n1Cc1ccc(Cl)cc1,3.16 µM (active),
C#CC1(O)CC[C@H]2[C@@H]3CCC4=CCCC[C@@H]4[C@H]3CC[C@@]21C (stereo not given in full),,-19.8% [at 21.2 µM] (inactive)
